Experimental data reported in the supplement of paper PMC6555819.

test system: VDR:RXRa (NR concentration 270 nM, RXRa partner concentration 90 nM); assay: PBM binding z-score (relative to random genomic background probes); higher = stronger binding; sequences stand for … in GC…GCGATTGACAGCGTAGAATGAAGG
Method: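 Protein-binding microarray (Agilent 4x180K custom design, double-stranded 60-nt probes: 5' GC cap, 34-nt variable region, 24-nt constant primer region; full probe sequence given). Purified or IVT nuclear receptor:RXRα heterodimers (3:1 NR:RXRα, mostly 270:90 nM) or homodimers were incubated for 1 h in PBS with 2% milk and no ligand, then detected with Alexa488 antibodies. Fluorescence from o1-orientation probes (~5 replicates averaged) was converted to z-scores against 500 random hg19 background probes. Variable regions are seed direct-repeat (DR0–DR5) sites, all their single-nucleotide variants and half-site ablations.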

| Sequence | PBM binding z-score |
| --- | --- |
| ATATGTAGGTTACATCCGGGTCATTCATGCTATG | 4.1 |
| ATCGCAAGGTCGAAGGTGAGTATACCCACCCGAA | 1.8 |
| CCGACTGGGGCTGAAAGGTTACCATACCATCCGG | 0.343 |
| GCTGTTAGGTCAACTGATGGTCAGCTAAAGCTCG | 2.01 |
| CGAACTAGGCCATTGACAGGACAGTGAATAGTAA | -0.259 |
| CCAAACAGGTGAAAGGTAACTCAGTCTGGTACGC | 0.991 |
| CTCGAAAGGTCGGTTAAGGTGAGTATACGGATAA | 2.03 |
| TCATATAGGTAAAAAGGTGAAAGTCCGTAAGTTA | 1.61 |
| ATCTCTAGGTAAGACTCAGGTCAGTGAAGAACGC | 0.693 |
| CCTTACGGGTCACTCCAGGTTATAGCCTCGGAGT | 4.09 |
| CGAACTAGGTCATGGACAGTGAATCTCCGCACGC | 1.64 |
| CCGAGTAGTTTATGGGGCATTCAGGCAACGGTGA | -0.229 |
| AGAATGAGGTTACGATCAGGGAAACAGAATACAT | 1.43 |
| CCTTACGGGTCACGAGGTTAGAGCACGACGAGCG | 4.98 |
| AGAATGAGGTAAAGATCAGGGAAACAGAATACAT | 0.0577 |
| TCCATTAGTTGATTAGGGCAACCGAAACAGCGGA | 0.545 |
| CCAGACAGGTGAGAAGGTAACCCAGCCTCGATTA | -0.04 |
| CTACCAAGCTGAACAAGGTCGTTGATTACTATTC | 1.51 |
| AATAGCAGGCCAAGTTTGGGTCACTCAAACAAAG | 0.703 |
| GCGACTGGGGCAAAGCACGTTACCATAAGGTTGG | -0.469 |

| Sequence | PBM binding z-score |
| --- | --- |
| TCTTGTAGTTCAAGCAGGTTAAGAAAGCCTGAGT | 3.32 |
| TCCAGTAGGTTAGTCGGGGCATTCAGCCAACATA | 2.47 |
| CGTCAAAGTTCAACCAAGGTAACGTAAAGCACGC | 4.77 |
| TCGAGCAGGTTACCAATGGGGCATTCAGCTTTCT | 0.08 |
| CCTGCTAGATCAATGGTCAGCTAAAGCAGCTCGC | -0.615 |
| GCAGGCAGGTGAAACGCAGGTAACTCAGGGTGGC | 0.85 |
| AGAACGAGCGCAATGAGTTGATAGCACGGGTGGC | -0.0491 |
| CGTCCAAGGTCAGAGGGGTCAGTGAATGCCGAGT | 7.48 |
| ATATGTAGGTTACATCCGGGACATTCAGGCTATG | 1.14 |
| CGTAAAAGTTCAACTAAGGTAACGTAAAGCACGC | 4.33 |
| CCAGACAGGTGAAAGGTAACGCAGTCTGGTACGC | 0.77 |
| TCTTGTTGATCAACAGGAGGTTAAGAAAGATCGA | 0.368 |
| GTACCAGGGTGAATAGGTCGTTGATGAGTAGGCG | 1 |
| CCGACTGGGGTAAGGTTACCATAACGCACAGCCA | 0.525 |
| CGTCCAAGGTCAAGGTCATTGAAAGAGACTCGAA | 5.37 |
| ACTAGCATGCCAAGGGTCACTCAAGATTAGTCCG | 2.93 |
| ATACCAAGGTGATCGTGAGGTCGTTGAAACTAAC | 3.53 |
| ACTATTAGTTGACTTAGGGCAACGGATACGACGC | 0.248 |
| ACTCGGAGGACAAAGGTCAGAGCAACGCCAGTGA | 3.39 |
| GCTGTTAGTTGAAAGGGCAACCGAATGATTCTCG | 0.572 |
